In PubChem BioAssay AID493220 (National Center for Advancing Translational Sciences (NCATS), 2011):
Inconclusive results are not listed. Active and inactive are the calls of the source. Calls follow the shape of the full dose curve.

Molecular target: Polyunsaturated fatty acid lipoxygenase ALOX15 (Homo sapiens) (UniProt P16050)
Assay: Inhibitors of 12-hLO (12-human lipoxygenase): 15hLO-1 Cuvette-Based Inhibition Counterscreen Assay for 12hLO Followup Compounds
Details: purified 15hLO-1, UV 234 nm product formation
Method in brief: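 Purified human 15hLO-1 at 50-200 nM, set to give 0.02-0.04 AU/s, was added to 10 uM arachidonic acid in 25 mM HEPES with 0.01% Triton X-100, pH 8.0. Product formation was followed at 234 nm in a stirred cuvette. IC50 values came from rates at about five inhibitor concentrations.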

Polyunsaturated fatty acid lipoxygenase ALOX15 (Homo sapiens), sequence (P16050 whole entry, looked up): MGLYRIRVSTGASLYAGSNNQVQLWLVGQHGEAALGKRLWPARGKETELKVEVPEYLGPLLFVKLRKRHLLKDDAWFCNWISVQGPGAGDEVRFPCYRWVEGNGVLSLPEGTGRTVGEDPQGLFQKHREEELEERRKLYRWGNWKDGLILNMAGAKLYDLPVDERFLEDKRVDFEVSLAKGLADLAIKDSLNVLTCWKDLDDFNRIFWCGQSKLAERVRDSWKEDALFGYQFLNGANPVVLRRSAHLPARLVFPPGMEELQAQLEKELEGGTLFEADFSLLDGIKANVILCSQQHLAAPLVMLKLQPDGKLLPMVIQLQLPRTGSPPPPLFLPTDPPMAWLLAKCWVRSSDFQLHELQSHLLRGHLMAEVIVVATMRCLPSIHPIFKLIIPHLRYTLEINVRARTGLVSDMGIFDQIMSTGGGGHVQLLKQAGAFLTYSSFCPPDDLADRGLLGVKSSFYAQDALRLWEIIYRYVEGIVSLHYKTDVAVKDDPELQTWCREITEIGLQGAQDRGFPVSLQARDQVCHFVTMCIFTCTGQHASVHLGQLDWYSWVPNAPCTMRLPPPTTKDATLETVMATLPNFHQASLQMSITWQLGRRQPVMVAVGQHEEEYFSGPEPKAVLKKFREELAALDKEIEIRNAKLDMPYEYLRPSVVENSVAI

| Compound | Potency | outcome |
| --- | --- | --- |
| COc1ccc(-c2[nH]ncc2-c2ccc(Cl)cc2)c(O)c1 | 6.81 µM (active) |  |
| CSCCC(NC(=O)c1ccc(Cl)cc1)C(=O)OCC(=O)Nc1ccc(C#N)cc1 (stereo not given) | 46.2 µM (active) |  |
| COc1ccc(C(=O)Nc2cc(C(=O)c3ccccc3)c(C)oc2=O)cc1 |  | inactive |
| COc1ccc(-c2n[nH]c(C(F)(F)F)c2-c2cc3ccccc3o2)c(O)c1 | 6.5 µM (active) |  |
| O=S(=O)(Nc1ccc(O)c(Sc2nc3ccccc3s2)c1)c1ccc(Cl)cc1 | 12.6 µM (active) |  |
| CN(C)c1nccc(N(Cc2ccccc2)Cc2ccccc2)c1C#N | 17.7 µM (active) |  |
| N#CC1=C(N)Oc2n[nH]c(-c3cccs3)c2C1C1CCCCC1 (stereo not given) | 9.33 µM (active) |  |
| CC1=NN(c2ccc(Cl)cc2)C(=O)C1C(c1cccc(O)c1)c1c(C)[nH]n(-c2ccc(Cl)cc2)c1=O (stereo not given) | 22.8 µM (active) |  |
| O=C(Nc1nnc(-c2ccc(Cl)cc2)o1)c1ccccc1Br |  | inactive |
| COc1cc(CNc2ccc(N3CCCC3)cc2)ccc1OCc1ccccc1 |  | inactive |
| COc1ccc2nc(NC(=O)c3cccc(OCc4c(C)noc4C)c3)sc2c1 | 33.6 µM (active) |  |
| O=C(Nc1nnc(-c2ccccn2)o1)c1ccc(Br)cc1 |  | inactive |
| Cc1ccc(C(=O)/C=C/c2c[nH]c3ccccc23)cc1 | 20.6 µM (active) |  |
| O=C(Nc1nnc(C2=COCCO2)o1)c1ccc(Cl)cc1 |  | inactive |
| COc1ccc(/C=C/c2nc(-c3ccccc3O)n[nH]2)cc1 | 11.2 µM (active) |  |
